The structures appear in SMILES notation. In all, about 350,000 compounds went through this assay and about 2,300 (0.66%) were called active.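 How the source made its calls: active means mean inhibition of at least 50% after viability correction, with every replicate also passing that limit; inconclusive means mean reaches 50% but only one of two replicates passes; inactive means the rest.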 Shown is part of a subset that was picked to be rich in actives.

The experiment is described as follows: blockers of EWS/Fli transcriptional output – A673 cells, NR0B1 luciferase, luminescence, MLPCN library, primary screen (AID 651661).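 Further: firefly luciferase signal divided by Alamar Blue viability fluorescence both relative to DMSO.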 To be noted: A673 NR0B1-luciferase reporter, viability-normalised; at 12.6 µM; stronger effect = higher value.
As to `COc1cccc(NC(=O)C[C@@H]2CC[C@H]3[C@@H](COc4ccc(NC(=O)C5CCC5)cc4C(=O)N3C)O2)c1`, the inhibition is -3.34% (inactive).

With `COc1cccc(S(=O)(=O)N[C@H]2CC[C@H](CCN)O[C@H]2CO)c1`, the inhibition is -10.4% (inactive).

Regarding `COc1cccc(C#Cc2ccc([C@H]3[C@@H](CO)N(C(=O)c4ccccn4)[C@H]3C#N)cc2)c1`, the inhibition is 30.6% (inactive).

On to `C[C@H]1CN([C@@H](C)CO)C(=O)c2c(c3ccccc3n2C)-c2ccccc2CO[C@H]1CN(C)C(=O)Nc1ccc(F)cc1`, for which the inhibition is -3.34% (inactive).

As to `CO[C@H](C(=O)N(C)C[C@@H]1OCc2ccccc2-c2c(n(C)c3ccccc23)C(=O)N([C@@H](C)CO)C[C@H]1C)c1ccccc1`, the inhibition is 8.3% (inactive).

Take `Cc1ccc(S(=O)(=O)CCC(=O)Nc2nnc(CC(C)C)s2)cc1`: the inhibition is -2.4% (inactive).

`Cc1cc(=O)c2ccc(NC(=O)c3ccccc3)cc2[nH]1`: the inhibition was 9.56% (inactive).

Regarding `CC(CN1CCOCC1)OC(=O)c1ccc(Cl)cc1Cl` (centres undefined), the inhibition was -6.54% (inactive).

`C[C@H](CO)N1C[C@H](C)[C@@H](CN(C)C(=O)NC2CCCCC2)Oc2ccc(NC(=O)c3ccncc3)cc2CC1=O`: the inhibition is -1.15% (inactive).

Take `Cc1ccc(CS(=O)(=O)c2ncc(Cl)c(C(=O)Nc3nnc(C)s3)n2)cc1`: the inhibition was 67.7% (active).

Regarding `Cc1cc(C)nc(S/C=C/C(=O)c2ccccc2)n1`, the inhibition was 50.2% (active).

Turning to `COCC(=O)Nc1ccc2c(c1)C(=O)N(C)C[C@H](OC)[C@@H](C)CN(CCc1ccccc1)[C@@H](C)CO2`, the inhibition is 2.64% (inactive).

As for `C[C@H]1CN([C@@H](C)CO)C(=O)c2ccccc2-c2ccccc2CO[C@@H]1CN(C)C(=O)CCN(C)C`, the inhibition was 2.93% (inactive).

As to `NC(N)=Nc1nc(-c2ccccc2)c2cc(Cl)ccc2n1`, the inhibition is 63.6% (active).

Consider `C[C@H]1CN([C@@H](C)CO)C(=O)Cc2cc(NS(=O)(=O)c3ccccc3)ccc2O[C@H]1CN(C)Cc1ccc(C(=O)Nc2ccccc2N)cc1`, for which the inhibition was -7.96% (inactive).

For the compound `Cc1ccc2nc(-c3ccncc3)cc(C(=O)Nc3ccc(OC(F)F)cc3)c2c1`, the inhibition is 54% (active).

`CCOC(=O)c1c(C)[nH]c(C(=O)OCC(=O)c2ccc(OC)cc2OC)c1C`: the inhibition is -15.3% (inactive).

As to `COC(=O)C[C@@H]1C[C@H]2c3cc(NC(=O)Nc4ccc(F)cc4)ccc3O[C@H]2[C@@H](CO)O1`, the inhibition is 6.58% (inactive).

On to `CCNC(=O)Nc1ccc2c(c1)C(=O)N(C)[C@H]1CC[C@@H](CC(=O)N[C@H](C)c3ccccc3)O[C@@H]1CO2`, for which the inhibition is 0.627% (inactive).

Regarding `C[C@@H]1CN([C@@H](C)CO)C(=O)c2cc(-c3ccncc3)cnc2O[C@@H]1CN(C)C(=O)C1CCCCC1`, the inhibition was -4.18% (inactive).

As for `CCNC(=O)C[C@@H]1CC[C@@H]2[C@@H](COc3ccc(NC(=O)Nc4ccccc4F)cc3C(=O)N2C)O1`, the inhibition is -3.28% (inactive).

With `CC(OC(=O)c1ccc(Cl)cc1O)C(=O)NCCC1=CCCCC1` (centres undefined), the inhibition was 1.44% (inactive).

Take `Cn1cnc(S(=O)(=O)N[C@H]2C=C[C@H](CC(=O)NCC3CCCCC3)O[C@@H]2CO)c1`: the inhibition is -0.245% (inactive).

Regarding `CNC[C@H]1Oc2ccc(N(C)C)cc2CC(=O)N([C@@H](C)CO)C[C@@H]1C`, the inhibition is 14.1% (inactive).

Consider `CNC[C@H]1OCCCC[C@@H](C)Oc2ccc(NC(=O)Nc3ccc(C(F)(F)F)cc3)cc2C(=O)N([C@H](C)CO)C[C@H]1C`, for which the inhibition was -7.97% (inactive).

On to `CO[C@H]1CN(C)C(=O)c2cc(NC(C)=O)ccc2OC[C@H](C)N(C(=O)CN(C)C)C[C@@H]1C`, for which the inhibition is -2.59% (inactive).

Regarding `C=CCOc1ccc(/C=C2\SC(=S)N(CCC(=O)O)C2=O)cc1`, the inhibition is 78.5% (active).

On to `COc1ccc2c3c(n(C)c2c1)[C@@H](CO)N(CC1CC1)CC31CN(C(=O)Nc2c(C)noc2C)C1`, for which the inhibition is -1.03% (inactive).

Regarding `O=C(CSc1ncn[nH]1)Nc1ccc(Br)cc1Br`, the inhibition is -25.6% (inactive).

For the compound `Cn1cnc(S(=O)(=O)N2CC[C@@H]3[C@H]2c2cc(C#Cc4cccc(F)c4)ccc2N[C@@H]3CO)c1`, the inhibition is 0.925% (inactive).

For `CC(C)NC(=O)N1[C@H](C#N)[C@H](c2ccc(C#CC3CCCCC3)cc2)[C@H]1CO`, the inhibition was 19.7% (inactive).

`COc1ccc(C#Cc2ccc([C@H]3[C@@H](CO)N4CCCCN(C(=O)Nc5ccccc5)C[C@H]34)cc2)cc1`: the inhibition was 17.2% (inactive).

Take `Cc1noc(C)c1NC(=O)Nc1ccc2c(c1)CC(=O)N([C@H](C)CO)C[C@@H](C)[C@@H](CN(C)Cc1ccc(C(F)(F)F)cc1)O2`: the inhibition was 7.38% (inactive).

Consider `Cc1ccccc1S(=O)(=O)Nc1ccc2c(c1)C(=O)N(C)[C@@H]1CC[C@@H](CC(=O)O)O[C@@H]1CO2`, for which the inhibition was 2.06% (inactive).

Consider `O=C(C1CCOCC1)N1C[C@H]2[C@@H](c3ccccc31)[C@@H](CO)N2Cc1ccccc1`, for which the inhibition is 2.37% (inactive).

As for `CC(=O)N(CN1C(=O)C2C3C=CC(C3)C2C1=O)c1cccc(Cl)c1` (centres undefined), the inhibition was -2.77% (inactive).

For `Cc1noc(C)c1NC(=O)Nc1ccc2c(c1)CC(=O)N([C@@H](C)CO)C[C@@H](C)[C@@H](CN(C)Cc1ccc(Cl)c(Cl)c1)O2`, the inhibition is 64.4% (active).

As for `CO[C@H]1CN(C)C(=O)c2ccc(NC(=O)C3CCC3)cc2OC[C@@H](C)NC[C@H]1C`, the inhibition was 10.2% (inactive).

Consider `CCN1/C(=C\c2ccc3ccccc3[n+]2CC)Sc2cc(C)ccc21`, for which the inhibition is 56.7% (active).

Regarding `O=C(C[C@@H]1C[C@@H]2c3cc(NS(=O)(=O)c4ccc(F)cc4)ccc3O[C@@H]2[C@@H](CO)O1)N1CCOCC1`, the inhibition is -1.95% (inactive).

`C[C@H](CO)N1C[C@H](C)[C@@H](CN(C)C(=O)NC2CCCCC2)Oc2c(NC(=O)Nc3ccc(F)cc3)cccc2C1=O`: the inhibition is 4.64% (inactive).

With `C[C@@H]1CN([C@@H](C)CO)C(=O)Cc2cc(NC(=O)Nc3ccc4c(c3)OCO4)ccc2O[C@@H]1CN(C)CC1CCCCC1`, the inhibition was -9.05% (inactive).

`Cc1ccc(-c2nc3ccc(Br)cn3c2Cc2ccccc2C(F)(F)F)cc1`: the inhibition was -71.5% (inactive).

Take `CCCC(=O)N1CC2(C1)CN(C(=O)COC)[C@@H](CO)c1c2c2ccc(OC)cc2n1C`: the inhibition is 23.9% (inactive).

In the case of `COC(=O)C1=C(C)N(Cc2ccc(C(F)(F)F)cc2)C(=NCc2ccccc2)NC1c1ccccc1C(F)(F)F` (centres undefined), the inhibition was 25.1% (inactive).

Take `CC(C)(C)c1ccc(Oc2ccc(N)cc2)cc1`: the inhibition is 65.3% (active).

With `CO[C@@H]1CN(C)C(=O)c2cc(NC(=O)C3CC3)ccc2OC[C@H](C)N(CC2CC2)C[C@H]1C`, the inhibition was -3.56% (inactive).

For `CC(=O)Nc1ccc(S(=O)(=O)Nc2ccc(-c3ccc4nnc(C)n4n3)cc2)cc1`, the inhibition is 18.6% (inactive).

For `COc1ccc(-c2cc(NC(C)=O)c3ncc(-c4cc(OC)c(OC)c(OC)c4)n3c2)cn1`, the inhibition was 64.5% (active).

Take `CC(C)OCCCNC(=O)CN1C(=O)/C(=C/c2ccccc2F)Oc2ccccc21`: the inhibition is -9.7% (inactive).

Consider `COc1ccc2c3c([nH]c2c1)[C@@H](CO)N(C(=O)CN1CCOCC1)CC31CCN(C)CC1`, for which the inhibition was -7.25% (inactive).

Consider `CCCN1C[C@@H](C)[C@@H](OC)CN(C)C(=O)c2cc(NC(=O)C3CCC3)ccc2OC[C@H]1C`, for which the inhibition was 4.62% (inactive).

With `COCC(=O)N1[C@H](CO)[C@H](c2ccccc2)C12CN(C(=O)NC1CCCCC1)C2`, the inhibition was -12.4% (inactive).

Regarding `Cc1ccc2nc(-c3ccncc3)cc(C(=O)Nc3ccc4c(c3)OCCO4)c2c1`, the inhibition is 57.8% (active).

For `COc1ccc(-c2nc(-c3ccccc3)no2)c(OC)c1`, the inhibition is 77.6% (active).

On to `Cc1cccc(NC(=O)c2nc(S(=O)(=O)Cc3ccccc3)ncc2Cl)c1`, for which the inhibition is 56.5% (active).

With `C[C@@H]1CCCCO[C@@H](CN(C)Cc2ccncc2)[C@H](C)CN([C@H](C)CO)C(=O)c2cc(NC(=O)CCC(F)(F)F)ccc2O1`, the inhibition is -2.85% (inactive).

As to `O=C(Nc1ccc(N2CCCCC2)cc1)c1cc(S(=O)(=O)N2CCOCC2)ccc1F`, the inhibition was 0.758% (inactive).

Take `COc1ccc(-c2cc(NC=O)c3ncc(-c4cccc(C(=O)N(C)C)c4)n3c2)c(OC)c1`: the inhibition was 8.25% (inactive).

Values taken from PubChem BioAssay AID651661 (Broad Institute, 2012).
